Source: PubChem BioAssay (National Center for Advancing Translational Sciences (NCATS))
RORg inh – ROR gamma (mouse) transcription inhibition | P51450 | Drosophila S2 Gal4-RORgamma UAS-luciferase reporter, 20 h | Potency, µM (highest dose often 53.6 µM), inactives show top-dose activity change, negative = inhibition, usual class: inhibitors | 310,000 tested, 5.4% active; also: nearly all actives have a fitted effect of over 60% in size
Target sequence (P51450 whole entry, looked up, the tested form may be a part): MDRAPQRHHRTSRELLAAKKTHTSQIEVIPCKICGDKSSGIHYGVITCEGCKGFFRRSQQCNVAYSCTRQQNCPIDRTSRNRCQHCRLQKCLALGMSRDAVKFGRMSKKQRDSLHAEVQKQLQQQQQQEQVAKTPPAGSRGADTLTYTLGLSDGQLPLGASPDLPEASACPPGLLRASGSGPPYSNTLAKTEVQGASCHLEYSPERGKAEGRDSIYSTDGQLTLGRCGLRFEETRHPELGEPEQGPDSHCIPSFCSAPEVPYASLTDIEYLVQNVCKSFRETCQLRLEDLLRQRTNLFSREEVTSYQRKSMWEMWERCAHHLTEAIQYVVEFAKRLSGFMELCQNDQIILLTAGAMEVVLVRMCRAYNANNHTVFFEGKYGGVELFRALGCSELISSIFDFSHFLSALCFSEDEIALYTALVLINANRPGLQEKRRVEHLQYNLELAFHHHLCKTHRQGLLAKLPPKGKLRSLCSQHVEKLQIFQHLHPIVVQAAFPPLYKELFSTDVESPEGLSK
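Compounds are pin-transferred onto Drosophila Schneider cells expressing a copper-inducible Gal4–ROR gamma transactivation domain fusion. After 1 hr, copper sulfate is added to 700 uM final; luciferase is read 20 hr later.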
DT40 TDP1 no CPT – qHTS for Inhibitors of human tyrosyl-DNA phosphodiesterase 1 (TDP1): qHTS in cells in absence of CPT. DT40 Tdp1-/- hTDP1 cells, no CPT, ATP luminescence, 48 h. Potency, µM (titrated, usually from 46.2 µM), for inactives: at the highest dose activity change, negative = growth inhibition, most hits filed as inhibitors. 420,000 tested, 15% active. AID 686978, 2013; also: nearly all actives have a fitted effect of over 55% in size
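Compound effects on proliferation are scored in DT40 Tdp1-/-;hTDP1 cells in the absence of CPT. ATP levels (CellTiter-Glo luminescence) are recorded after a ≥48 hr, 37 °C incubation.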
TDP1 cell CPT – DT40-hTDP1 cell growth loss with CPT. chicken DT40 Tdp1-/-;hTDP1 cells + 20 nM CPT, ATP luminescence, 48 h. Potency, µM (titrated, usually from 46.2 µM), for inactives: top-dose activity change, negative = growth inhibition, hits mostly inhibitors. 420,000 tested, 12% active. AID 686979; also: nearly all actives have a fitted effect of over 55% in size
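Chicken DT40 Tdp1-/- cells stably complemented with human TDP1 were seeded at 400 cells/well in medium containing 20 nM camptothecin, exposed to pin-transferred compounds, and grown at 37 °C for at least 48 hr. Viability was read as ATP luminescence.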
12-LOX inh – ALOX12 (human) lipoxygenase inhibition; P18054; AID 1671190; Potency, µM (highest dose often 108 µM), without a hit: at the highest dose activity change, negative = inhibition, usual class: inhibitors; purified 12hLO, xylenol orange hydroperoxide absorbance; 580,000 tested, 1.1% active
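Purified human 12hLO (150 nM final) in 25 mM Hepes, 0.01% Triton X-100, pH 7.0 was preincubated 15 min at room temperature with compound. Then 40 uM arachidonic acid was added, 30 min. Hydroperoxide was read by Fe-XO absorbance ratio 573/405 nm.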
ELG1 DNA repair – inhibitors of ELG1-dependent DNA repair in HEK293T cells. AID 504467. 330,000 tested, 2.3% active. Potency, µM (series often up to 46.1 µM), without a hit: at the top dose activity change, negative = inhibition, most hits filed as inhibitors. HEK293T ELG1-luciferase reporter, luminescence, 16 h; DNA damage induced by 5-fluorouridine; also: nearly all actives have a fitted effect of over 55% in size
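HEK293T cells expressing luciferase-tagged ELG1 (2,000/well) received 5-Fluorouridine plus compound or DMSO for 16 hr at 37 °C. Luciferase was read by ONE-Glo luminescence after 30 min at room temperature.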
Gal4-VP16 FLuc – counter-screen for ROR gamma inhibitors: Gal4-VP16 reporter. Drosophila S2 Gal4-VP16 UAS-luciferase, luminescence, 20 h. Potency, µM (doses to about 53.6 µM), without a hit: at the highest dose activity, negative = inhibition, usual class: inhibitors. 310,000 tested, 3.5% active;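 also: Gal4-VP16 expression switched on by copper sulfate through the metallothionein promoter; nearly all actives have a fitted effect of over 50% in size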
Active calls of the source: *; ? = inconclusive; nt = no result given; ! = not active in a repeat; [ ] = remark or other dose. The list is not random: actives were taken first. Their share in the collection is about 15%. Calls follow the shape of the dose curve; as a rule, active = well fitted curve in the direction sought with a large enough effect; inconclusive = small, poorly fitted or top-dose-only effect, or another doubt; inactive = no such curve, though single readings can be large; an effect the other way counts as inactive or inconclusive. % is scaled to controls: 0 for no effect and ±100 for the full control effect; potency is read from the fitted curve at half-maximal effect.

SMILES | RORg inh | DT40 TDP1 no CPT | TDP1 cell CPT | 12-LOX inh | ELG1 DNA repair | Gal4-VP16 FLuc
CC1CCC(NC(=O)c2ccc(Cl)nc2)CC1 (stereo not drawn) | nt | nt | nt | 29% | nt | nt
CCOC(=O)C1CCN(C(=O)c2nn(-c3ccc(OC)c(Cl)c3)c(=O)c3c2c2ccccc2n3C)CC1 | nt | 15µM* | 21µM* | -24% | nt | nt
CN1CCCC1c1nc(C2CN(C(=O)CCc3nc4ccccc4s3)C2)no1 (stereo not drawn) | nt | nt | nt | 15% | nt | nt
CCSc1nnc(NC(=O)C2CCN(S(=O)(=O)c3c(C)c(C)cc(C)c3C)CC2)s1 | 21% | nt | nt | nt | -10% | -5%
CC(O)CNCCCCOc1ccc(OCc2ccccc2)cc1 (stereo not drawn) | 13% | ? | 23µM* | 2% | ? | -14%
CCN=c1scc(-c2cccs2)n1/N=C/c1cc(OC)ccc1O | -13%[10 µM] | 21µM* | ? | -14% | ? | -12%
Cc1cccc(C)c1Nc1c(-c2ccc(O)cc2)nc2sccn12 | nt | 7.3µM* | 6.5µM* | 20µM* | nt | nt
CCCCCCN1C[C@H](n2cc(C3CC3)nn2)[C@@H](O)C[C@@H]1c1ccc(OC)cc1 | nt | 21µM* | ? | ? | nt | nt
CCOC(=O)C1CCN(C(c2ccccn2)c2c(C)[nH]c3ccccc23)CC1 (stereo not drawn) | ? | 16µM* | 16µM* | ? | -2% | -1%
Clc1ccc(-c2cnc3n2C[C@H](CNCc2ccc4c(c2)OCO4)OC3)cc1 | nt | nt | nt | 40µM* | nt | nt
COc1ccc(CCC(=O)Nc2ccc(Cl)c(S(=O)(=O)N3CCCC3)c2)cc1 | 20% | ? | 21µM* | -8% | 4.6µM* | ?
COc1ncccc1C(=O)N1CCCC(c2nnc(Cn3ccnc3)n2C)C1 (stereo not drawn) | nt | nt | nt | 13% | nt | nt
COc1ccc(C2Cn3nnc(C(=O)NCc4ccc(F)cc4Cl)c3CO2)cc1 (stereo not drawn) | nt | nt | nt | 7% | nt | nt
COc1cc(-c2cnc3c(NC=O)cc(-c4cccc(C(=O)NCCN(C)C)c4)cn23)cc(OC)c1OC | nt | 15µM* | ? | 0% | nt | nt
Cc1[nH]n(-c2ccccc2)c(=O)c1N=Nc1cccc([N+](=O)[O-])c1 | -34% | ? | -6% | 7% | 9% | 25%
CCCc1cc(NCCCCO)n2c(nc3ccccc32)c1C#N | 0% | ? | ? | 0% | ? | 3%
COc1ccc(OC)c(Nc2nc(NCCc3ccccc3)nc3c2cnn3-c2ccccc2)c1 | nt | nt | nt | 38% | nt | nt
CCC(=O)Nc1cccc(C2=NOC3(C2)C[C@@H](C(N)=O)N(C(=O)C(c2ccccc2)c2ccccc2)C3)c1 (stereo partly drawn) | -2% | -1% | -1% | ? | 11% | -7%
COc1ccc(-c2nnc(SCc3nnc(C)o3)n2CCc2ccccc2)cc1 | nt | nt | nt | -1% | nt | nt
O=C(CSc1nnc(NC(=O)c2ccc3c(c2)OCO3)s1)NCc1ccco1 | 13µM* | -11% | 11% | 8% | ? | ?
CCO[C@H]1OC(C(=O)N2CCN(C)CC2)=C[C@@H](c2ccc(C(F)(F)F)cc2)[C@@H]1CCCO | 2% | -1% | -4% | -2% | 1% | -1%
CC1(C)CC[C@]2(C)CC[C@@]3(C)C(=CCC4[C@@]5(C)CCC(O)C(C)(C)C5CC[C@@]43C)C2C1 (stereo partly drawn) | 11% | 6% | 20% | nt | nt | -3%
COc1ccc(C(CNC(=O)COc2ccc(C)c(C)c2)N2CCCCC2)cc1 (stereo not drawn) | -13% | ? | 23µM* | -14% | -1% | -5%
O=C(c1ccoc1)N1CCCC(CN2CCCC2)CC1 (stereo not drawn) | nt | nt | nt | 67% | nt | nt
Cc1ccc(S(=O)(=O)N2CCN(C(=O)C3CCN(C(=O)c4ccc(F)cc4)CC3)CC2)c(C)c1 | nt | 10µM* | ? | ? | ? | nt
SMILES | RORg inh | DT40 TDP1 no CPT | TDP1 cell CPT | 12-LOX inh | ELG1 DNA repair | Gal4-VP16 FLuc
Cc1ccc(S(=O)(=O)Nc2ccccc2)cc1C(=O)N1CCCC1 | -6% | -1% | -4% | 0% | -10% | -9%
Cc1onc(-c2ccccc2Cl)c1C(=O)Nc1ccc(S(=O)(=O)N2CCCC2)cc1 | -12% | ? | ? | 7% | -12% | -5%
CN(C)CCCNc1nc2cc(-c3cccc(C(F)(F)F)c3)sc2c(=O)n1C | nt | ? | 18µM* | -16% | nt | nt
COc1ccccc1NC(=O)/C(C#N)=C/c1cccnc1 | -30% | 0% | 3% | ? | 0% | -1%
Cc1cccc(NC(=S)NNC(=O)c2ccccc2Br)c1 | 0.89µM* | ? | ? | -14% | ? | ?
Cc1oc2ccc(NS(=O)(=O)c3ccc(C(C)(C)C)cc3)cc2c1C(=O)Nc1ccccc1 | 37% | 18µM* | ? | 6% | ? | -8%
O=C(/C=C/c1ccc(O)c(O)c1)OCCc1ccccc1 | ? | 1µM* | 1.5µM* | 11µM*! | nt | 10µM*
O=C1C(=C(O)c2ccccc2)C(=O)c2ccccc21 | ? | -14% | ? | ? | ? | 1%
O=C1CCN(C(=O)Nc2ccccc2)CCCC(c2nc(-c3cccnc3)no2)CCN1 (stereo not drawn) | nt | nt | nt | 36% | nt | nt
CC(=O)Nc1ccc(CN2CCC3(CC2)CC(c2cccc(C(F)(F)F)c2)=NO3)cc1 | nt | nt | nt | 12% | nt | nt
CCOC(=O)N1CCC(n2c(SCC(=O)N3CCCC3)nc3ccccc3c2=O)CC1 | 3% | 18µM* | 23µM* | -21% | -3% | -3%
O=C(CSc1nnnn1-c1ccc(O)cc1)c1cc2ccccc2o1 | 7% | ? | 13µM* | 32% | ? | 1%
Cc1nc(NCCC(C)C)sc1C(=O)NC1CC1 | nt | nt | nt | 63% | nt | nt
CCC(=O)N1c2ccccc2NC2=C(C(=O)CC(C)(C)C2)C1c1ccc(OC)c(OC)c1 (stereo not drawn) | nt | nt | nt | 10% | nt | nt
O=S1(=O)c2cccc3cccc(c23)N1Cc1nnc(-c2ccccc2Br)o1 | ? | 18µM* | 15µM* | 0% | 23µM* | -15%
